Sensor-assay potency score (higher = more potent) data for 39 sequences are collected here from the OligoGym collection.
Further: reference of the scale not given here.

In one test the target is MTG1. Description: pooled miR-30 sensor sort-seq; sequence = guide strand. Particulars: shRNA.
As to ATCAGTTCAGTGACCATCGGGA, the sensor-assay potency score (higher = more potent) was -0.492. In the case of TTTCCCTTTCCTGAGGTGCTGC, the sensor-assay potency score (higher = more potent) was -0.722.

TTTTGGACATCACAGCTCTGGT: the sensor-assay potency score (higher = more potent) was -1.25.

A further test addresses MTMR14. Described as above. Particulars: shRNA.
Take TTATTTTGTGATCTGTGTCAAA: the sensor-assay potency score (higher = more potent) was -0.837.

As for TTTGCTGAGCCGATCTACCAAC, the sensor-assay potency score (higher = more potent) was -1.14. Still for that read-out and setting: then TCGAAGAGCACAGTCCTCCTCC, with -0.118. Turning to TGACAGGTATCGAAGCAGCTTG, the sensor-assay potency score (higher = more potent) was -1.11.

TTTGTGATCTGTGTCAAACTGC: the sensor-assay potency score (higher = more potent) was 0.417.

Consider TTTGGAATCACGCTGAAACAGT, for which the sensor-assay potency score (higher = more potent) was -0.856. Same read-out and setting: with TTGAACAGGATTACTGGGCAGA the figure was -0.111. With TATTTGACTGACAGGTATCGAA, the sensor-assay potency score (higher = more potent) is -0.898. Take TTGTCCACCTTCTCAGAGGAGG: the sensor-assay potency score (higher = more potent) is -1.29. Regarding TGAAACAGTAGTCTCGGCCAAA, the sensor-assay potency score (higher = more potent) is -1.3. Same read-out and setting: with TGAGATACAGTGTACCAGCAGC the figure was -0.892. Sequence TTCGTGTTTGGAATCACGCTGA displayed a sensor-assay potency score (higher = more potent) of 0.52.

The next test deals with MTOR. The description is as above. Particulars: shRNA.
With TTAGAAGGAAAACAAACTCATG, the sensor-assay potency score (higher = more potent) is -1.25.

On to TAGGAATCCGTCCTCGTTCGGG, for which the sensor-assay potency score (higher = more potent) was -0.165. As for ATAGCATTGGTCAACATTCTTG, the sensor-assay potency score (higher = more potent) was -0.775.

For the sequence TTGTTGGCTGCATTGTGCCGGG, the sensor-assay potency score (higher = more potent) was -0.403. Still for that read-out and setting: then TTTTGGGGAAACATATTGCAGC, with -1.1; and TTGAGTATTTGTTCTGCTCATA, with -0.623; and TATATTCTTCAACAGCAGCTAG, with -0.667. For the sequence TTGGGTCTCATCATTAACCAGG, the sensor-assay potency score (higher = more potent) is -0.739. On to TTTGTGTCCATCAGCCTCCAGT, for which the sensor-assay potency score (higher = more potent) is -0.591. Still for that read-out and setting: then TATCCCTTGACAATTCTGCAGA, with -0.562; and TCTCTGGAAACTTCTCTCGGGT, with -0.556. Still for that read-out and setting: then TATAATTGGTTCTTCGGTCAAA, with -0.45; and TTAGAAGCCACTGTCAGTGGGT, with 0.584. Still for that read-out and setting: with TTGACCACTGAAAACATCCCAG the figure was 0.0557; with TAAATCTCGACCATAGGCCTGA, 0.425; with TTCTCTGGAAACTTCTCTCGGG, -0.303. Consider TTCTTCTCCCTGTAGTCCCGGA, for which the sensor-assay potency score (higher = more potent) was -0.437. The same measure, in the same setting: with TTTCATGGGATGTCGCTTGTTT the figure was 0.0185; with TTACTATGTTTCACTGTCCTGG, -0.25.

Regarding TAGCATTGGTCAACATTCTTGT, the sensor-assay potency score (higher = more potent) was found to be 0.089. Take TTATTCTGATACAACATGGTGT: the sensor-assay potency score (higher = more potent) came out at 0.00722.

As for TTTGATGAGCAGCTCAACTTGC, the sensor-assay potency score (higher = more potent) is 0.357. On the same count and under the same terms, then TTTGGTATTTGTGTCCATCAGC, with -0.533; and TTTAGTTGAGTATTTGTTCTGC, with 0.462.
